PNC assembly inh: perinucleolar compartment assembly inhibition; AID 2417; 140,000 compounds, 3.1% hits; PC3M PTB-GFP, PNC prevalence imaging, 16 h; stronger effect = lower value; activity change (PNC), negative = inhibition, % at 10 µM;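 active = readout at or below -70, meaning at least 70% loss of cells showing the perinucleolar compartment, a nuclear body marking cancer cells; inconclusive = readout between -30 and a set limit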;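 also: plate controls were DMSO wells for no effect and camptothecin positive control wells for full effect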
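PC3M cells stably expressing PTB-GFP, 750–1000 cells/well, treated 16 h at 37 °C with compound (23 nl of library stock), in duplicate. After paraformaldehyde fixation and Hoechst stain, imaged at 20x; PNC prevalence scored by image analysis.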
HttQ103 aggreg: reduces HttQ103-GFP aggregates in PC12 cells. PC12 HttQ103-GFP aggregates, Acumen cytometry, 40 h. Potency, µM (top dose mostly 46.1 µM), without a hit: at the top dose activity change, negative = inhibition, actives largely listed as inhibitors. 220,000 compounds, 1.1% hits. AID 1688; also: potency is read from the fitted curve at half-maximal effect; % is scaled to controls: 0 for no effect and ±100 for the full control effect; nearly all actives have a fitted effect of over 60% in size
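Quantitative HTS on tebufenozide-induced (100 nM) PC12 cells stably expressing polyQ103 Huntingtin exon 1–GFP. Reduction of bright GFP aggregates, detected by laser scanning cytometry after lysis, identified actives across the titration.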
CBFb RUNX1 block: CBF-beta/RUNX1 interaction disruption. Q01196+Q13951. Potency, µM (top dose mostly 59.8 µM), for the others: at the top dose activity, negative = inhibition, actives largely listed as inhibitors. 230,000 tested, under 10 active. AlphaScreen CBFb-His/RUNX1-biotin binding, biochemical. AID 1477; also: % of control where 0% means no effect
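Interaction loss through any mechanism counts as activity. Pre-formed complex of His-CBF-beta and biotin-RUNX1 (30 nM apiece) is incubated with compound 15 min, then with 50 ng nickel and 50 ng streptavidin beads for 90 min before AlphaScreen detection.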
HTT ATP protect: cytoprotection in Huntington HTT-Q103 PC12 cell model | PC12 HTT-Q103 induced, cytoprotection, ATP luminescence, 40 h | Potency, µM (titrated, usually from 56.4 µM), inactives show cytoprotection (ATP increase), usual class: activators | 230,000 compounds, 0.14% hits; also: potency is read from the fitted curve at half-maximal effect; % of control where 0% means no effect; nearly all actives have a fitted effect of over 45% in size
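Quantitative HTS on tebufenozide-induced (100 nM) PC12 cells expressing HTTQ103 exon 1–GFP; compounds tested as a concentration series; survival measured via cellular ATP.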
HPGD block: HPGD (human) dehydrogenase inhibition; P15428; 150,000 compounds, 4.3% hits; AID 894; purified HPGD, NADH fluorescence kinetic, PGE2 substrate; Potency, µM, without a hit: top-dose activity change, negative = inhibition, hits mostly inhibitors; active = well fitted inhibition curve with a large enough effect, not every such curve was filed as active; inconclusive = small, poorly fitted or top-dose-only effect, or another doubt; inactive = no such curve, though single readings can be large or run the other way; also: potency is read from the fitted curve at half-maximal effect; % is scaled to controls: 0 for no effect and ±100 for the full control effect
Target sequence (P15428 whole entry, looked up): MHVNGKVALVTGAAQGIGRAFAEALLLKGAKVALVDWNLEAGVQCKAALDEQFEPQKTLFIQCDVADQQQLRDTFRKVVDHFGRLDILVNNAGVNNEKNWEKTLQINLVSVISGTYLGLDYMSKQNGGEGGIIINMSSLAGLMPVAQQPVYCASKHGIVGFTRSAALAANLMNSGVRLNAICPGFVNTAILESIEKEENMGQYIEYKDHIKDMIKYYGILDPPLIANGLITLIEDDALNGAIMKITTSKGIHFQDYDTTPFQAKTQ
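NADH formation kinetics: reaction with 30 uM PGE2 and 1 mM NAD+ (final), 20 nM enzyme, Tris-HCl pH 8 with Tween 20, after 15 min compound preincubation at room temperature. Fluorescence change, last versus first of five reads.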
ALDH1A1 inh: ALDH1A1 (human) enzyme inhibition; Purified ALDH1A1, NADH fluorescence, propionaldehyde substrate; Potency, µM (highest dose often 75.3 µM), inactives show top-dose activity, negative = inhibition, actives largely listed as inhibitors; 220,000 compounds, 7.3% hits; AID 1030; active = well fitted inhibition curve with a large enough effect, not every such curve was filed as active; inconclusive = small, poorly fitted or top-dose-only effect, or another doubt; inactive = no such curve, though single readings can be large or run the other way;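 also: potency is read from the fitted curve at half-maximal effect; plate controls were no enzyme wells and a reference inhibitor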
Target sequence (P00352 whole entry, looked up): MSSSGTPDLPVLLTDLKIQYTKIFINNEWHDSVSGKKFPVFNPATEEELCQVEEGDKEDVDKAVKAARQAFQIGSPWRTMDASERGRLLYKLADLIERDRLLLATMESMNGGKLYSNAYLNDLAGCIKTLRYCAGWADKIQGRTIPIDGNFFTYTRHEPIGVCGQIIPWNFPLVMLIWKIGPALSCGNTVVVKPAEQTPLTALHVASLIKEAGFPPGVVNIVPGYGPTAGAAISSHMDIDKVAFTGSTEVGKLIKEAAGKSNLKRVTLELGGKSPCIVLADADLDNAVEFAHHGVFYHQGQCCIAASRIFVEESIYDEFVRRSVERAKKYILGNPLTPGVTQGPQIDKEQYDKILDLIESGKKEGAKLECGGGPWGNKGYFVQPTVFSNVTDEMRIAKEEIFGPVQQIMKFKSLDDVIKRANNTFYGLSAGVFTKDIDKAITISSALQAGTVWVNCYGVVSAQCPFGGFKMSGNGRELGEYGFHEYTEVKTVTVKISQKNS
* hit, by the source's call; ? = inconclusive; / = no result shown; [ ] = another dose, or the depositor's remark. In the library only some 11% were active in any assay of this set; here they are far more common. Unless noted, calls follow the shape of the dose curve; as a rule, active = well fitted curve in the direction sought with a large enough effect; inconclusive = small, poorly fitted or top-dose-only effect, or another doubt; inactive = no such curve, though single readings can be large; an effect the other way counts as inactive or inconclusive.

SMILES	PNC assembly inh	HttQ103 aggreg	CBFb RUNX1 block	HTT ATP protect	HPGD block	ALDH1A1 inh
CC(=O)N[C@@H]1C(O)OC(CO)C(O)C1O (stereo partly drawn)	/	-1%	26%	-31%	-13%	5%
Cc1scc(C(=O)NCc2ccco2)c1-c1ccccc1	?	6%	?	-21%	32µM*	?
O=C1CCC[C@@H](C2=CCCCC2=O)C1	/	/	-7%[13.1 µM]	-52%[10 µM]	/	11%[13.5 µM]
Cc1cccc([C@H]2[C@@H]3C=CCC[C@@H]3C(=O)N2Cc2ccccc2)c1	/	/	?	-127%	-17%	28µM*
COC(=O)[C@H]1CC2(CC=C(C)C)C(=O)[C@@](CC=C(C)C)(C(=O)C(C(=O)c3ccccc3)=C2OC)C1(C)C (tested in a mixture with another compound)	/	/	21%	12%	-4%	?
COc1ccccc1N=Cc1nc(-c2ccccc2)oc1OC(C)=O	?	-27%	12%	7%[1.9 µM]	?	7.1µM*
CCOC(=O)c1cccc(NC(=O)CCS(=O)(=O)c2cccs2)c1	44	12%	4%	7%	-9%	20µM*
CCN1C(=O)C(CC(=O)Nc2ccc(OC)cc2)N(CCCN2CCN(c3ccc(F)cc3)CC2)C1=S (stereo not drawn)	/	14%	-9%	-53%	/	-12%
COc1cc2nc(N3CCN(C(=O)[C@@H]4COc5ccccc5O4)CC3)nc(N)c2cc1OC	/	0%	5%[21.7 µM]	14%[40.3 µM]	?	?
CN(C)S(=O)(=O)c1cccc(NC(=O)c2ccc(Sc3nncn3C)c([N+](=O)[O-])c2)c1	/	-17%[9.22 µM]	?	-8%[10 µM]	/	0.56µM*
CN(C)c1ccc(C(=O)Nc2cc(C(F)(F)F)ccc2-n2cncn2)cc1	-92*	5%	10%	-4%	-23%	?
O=C(c1ccccc1)N1CCN(C(=O)C23CC4CC(CC(C4)C2)C3)CC1	-127*	?	-2%	-25%[10 µM]	-9%	25µM*
O=C(O)CCSCc1ccccc1	/	/	/	6%[10 µM]	-10%	2%[13.5 µM]
COc1cc(C(=O)NCc2ccc(-c3nc4ccccc4s3)cc2)cc(OC)c1OC	?	-3%	4%	2%[10 µM]	-8%	2%
COCCNC(=O)C(=O)NCC1OCCCN1S(=O)(=O)c1cccs1 (stereo not drawn)	3	-5%	3%	-5%[10 µM]	-9%	18µM*
COCCNc1nc(C)nc2c1nc(-c1ccccc1)n2C1CCN(Cc2ccccc2)C1 (stereo not drawn)	/	/	1%	12%	?	?
C=CCNC(=S)Nc1sc2c(c1C(=O)OCC)CC(C)(CC)OC2 (stereo not drawn)	-100*	-19%	-15%	13%[10 µM]	-15%	?
O=C1c2oc3ccccc3c(=O)c2C(c2cccnc2)N1CCCN1CCOCC1 (stereo not drawn)	15	-1%	3%	-3%[0.074 µM]	-3%	-4%
CC(C)CC(=O)Nc1cc([N+](=O)[O-])ccc1Cl	-20	0%	5%	0%	-8%	2%
O=C(N=C1c2ccccc2CN1c1cccc(Cl)c1)c1cccnc1	3	-9%	5%	?	-4%	2%
C[C@@H]1[C@H](C)CC[C@@]2(C(=O)O)CC[C@]3(C)C(=CC[C@H]4[C@@]5(C)CC[C@@H](O)C(C)(C)[C@@H]5CC[C@@]43C)[C@@H]12	/	/	?	1%[40.3 µM]	-2%	13%[20.9 µM]
C=C[C@@]1(C)C[C@H](OC(=O)CSC(C)(C)CNC(=O)[C@@H](N)C(C)C)[C@@]2(C)C(C)CC[C@@]3(CCC(=O)[C@@H]32)[C@H](C)[C@H]1O (stereo partly drawn)	/	19%	/	-3%	/	/
CCCNC(=O)OC[C@@H]1O[C@H](CCO/N=C2\c3cc(OC)ccc3O[C@H](c3cccc(OC)c3)[C@H]2O)C=C[C@@H]1Oc1ccc(OC)cc1	/	/	13%[13.1 µM]	?	/	3%[13.5 µM]
CC(C)(C)C(=O)NC1CCN(S(C)(=O)=O)CC1	-100*	5%	0%	0%[10 µM]	-9%	13%
O=C(COC(=O)c1ccc(O)cc1)Nc1ncc(Cl)cc1Cl	/	5%	11%	-29%	/	28µM*
SMILES	PNC assembly inh	HttQ103 aggreg	CBFb RUNX1 block	HTT ATP protect	HPGD block	ALDH1A1 inh
CCN(CC(=O)NCc1cccs1)S(=O)(=O)c1cccc(C(C)=O)c1	-83*	-6%	-3%	8%	-10%	0%
CC(C)C1OC(c2cccc(NC(=O)c3cccs3)c2)OCC1(C)C (stereo not drawn)	/	?	1%	-29%	/	7%
CCC(=O)NCc1ccc2[nH]c(C)cc2c1	/	27%	-3%	/	/	-3%
CN(O)/C=C/C(=O)c1ccc(Br)cc1	/	13%	-8%	-18%	/	13µM*
C[C@H]1CC[C@H]2C(=O)N3[C@H](c4ccc(Br)cc4)[C@@H](C)CC[C@H]3C(=O)N2[C@@H]1c1ccc(Br)cc1	/	/	7%[13.1 µM]	-206%[10 µM]	/	11%[13.5 µM]
O=C(/C=C/c1ccccc1)OCc1ccccc1	/	-8%	/	20%	/	/
COC(=O)c1cc(C(=O)OC)cc(N2C(=O)CC(NNC(=O)c3ccccc3Cl)C2=O)c1 (stereo not drawn)	-99*	12%	-2%	2%[10 µM]	-15%	?
N#C/C(=C/c1ccc(N2CCOCC2)o1)c1ccc(Cl)cc1	?	?	-16%	?	?	13µM*
c1ccc(-c2csc3ncnc(NCCCN4CCOCC4)c23)cc1	0	0%	-5%	-13%[10 µM]	-16%	0%
CCc1ccc(CCC(=O)Nc2ccc(C)c(C)c2)o1	-11	11%	12%	5%[10 µM]	-25%	13µM*
O=C(CCl)N(c1ccc(Cl)cc1)c1c[nH]c2ccccc12	27	?	-8%	-115%	-24%	7.1µM*
CC(=O)N1CCN(c2c(F)c(F)c(C(F)(F)F)c(F)c2F)CC1	/	0%[9.22 µM]	2%	15%[10 µM]	/	8%
COc1cccc(C2CC(c3ccccc3OC)n3ncnc3N2)c1 (stereo not drawn)	3	14%	0%	11%	-15%	14%
CC(C)(C)NC(=O)c1ccc2nsnc2c1	-110*	-5%	4%	18%[10 µM]	-18%	4%
CC(C)C[C@@H]1NC(=O)[C@H](Cc2ccc(O)cc2)NC(=O)[C@H](CCC(N)=O)NC(=O)c2cc([N+](=O)[O-])cc(I)c2NCC[C@@H](C(N)=O)NC1=O	?	-8%	5%[2.36 µM]	/	-5%	4µM*
O=C(NC(=S)Nc1ccc(S(=O)(=O)Nc2nccs2)cc1)c1ccc(Br)o1	/	-8%	-6%	-26%	/	32µM*
Cc1ccc2c(c1)CCCN2C(=O)c1cc2ccccc2oc1=O	-28	-17%	-5%	-19%[10 µM]	-14%	14µM*
O=C(CCn1c(=O)oc2ccccc21)NCc1ccc2c(c1)OCO2	18	-6%	2%	-11%	-12%	16µM*
Cc1ccc(S(=O)(=O)N2CCN(CC(=O)N(CC(C)C)c3c(N)n(CC(C)C)c(=O)[nH]c3=O)CC2)c(C)c1	-98*	-14%	-1%	-5%[10 µM]	-7%	-17%
CC1O[C@@H](O[C@H]2C(Oc3cc(O)c4c(c3)OC(c3ccc(O)cc3)CC4=O)OC(CO)C(O)C2O)C(O)C(O)C1O (stereo partly drawn)	/	/	/	/	-4%	6%
COC(=O)C(C)CCCC(C)CCCC(C)CCCC(C)C (stereo not drawn)	/	/	23%	/	/	/
Cc1ccccc1C(=O)NC(=S)NCC1CCCO1 (stereo not drawn)	-105*	20%	?	5%	-7%	9%
O=C(N/N=C/c1ccc(OCC(=O)N2CCCCC2)cc1)c1ccccc1O	-9	6%	-2%	7%[10 µM]	22µM*	-6%

Screening data from PubChem.
